Molecular target: T1, ETS1 (UniProt P14921)
T1 sequence: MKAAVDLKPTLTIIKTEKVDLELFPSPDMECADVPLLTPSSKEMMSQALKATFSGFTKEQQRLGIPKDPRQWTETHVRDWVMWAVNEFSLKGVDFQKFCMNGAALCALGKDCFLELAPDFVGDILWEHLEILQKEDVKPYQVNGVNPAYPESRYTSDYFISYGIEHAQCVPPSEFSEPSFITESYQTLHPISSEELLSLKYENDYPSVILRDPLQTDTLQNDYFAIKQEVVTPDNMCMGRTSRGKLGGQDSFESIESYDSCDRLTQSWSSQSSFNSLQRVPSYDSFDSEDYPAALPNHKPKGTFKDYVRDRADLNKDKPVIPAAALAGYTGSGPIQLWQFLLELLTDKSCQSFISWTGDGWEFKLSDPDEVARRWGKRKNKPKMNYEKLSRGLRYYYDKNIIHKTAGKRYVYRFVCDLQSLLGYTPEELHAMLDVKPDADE
Test: TF binding intensity (PBM fluorescence), negative control probe (arbitrary fluorescence units); higher = stronger binding
Description: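 gcPBM negative-control 36-bp genomic probes lacking TF binding sites. Each was incubated with recombinant human ETS1 or RUNX1 alone and detected by antibody fluorescence. Values are medians over replicate spots (4 spots for the ETS1-RUNX1 arrays, 3 for the ETS1-ETS1 array). The probes sit in constant array flanks that are not printed.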

Sequence	TF binding intensity
GCAGTGAGCTGAGATCACACCATTGCACTCCAGCCT (protein concentration 10 nM)	135
GTTCCAGGCATTGTACTGAGGGGAGGCCCTCCTGTG (protein concentration 10 nM)	109
TCGAGTGGTGAGAAGGAGAAGGAGCGGCTGGGAGGC (protein concentration 10 nM)	137
GGGTGGTGGGGCTTTCTTAGCAGCAAAATGTTCGCG (protein concentration 10 nM)	223
CCGACACTCCATGAGTTAGTTCAGTCCTCTGACACC (protein concentration 10 nM)	150
ATGGCCAGTTCACAGTGAGCCAAAGTCCTCCTCACA (protein concentration 10 nM)	94.5
CACACCCGCCTGTTACCCACATGCACAAGCAGTCTG (protein concentration 1 nM)	449
AAAATACTGCCTTCAAGTACTGTGACTCTTTTCAGG (protein concentration 10 nM)	112
CCCCTGTGCAACCTTTCATTCCCTAAGCCACTTTTC (protein concentration 10 nM)	139
CTTCAAAGGCCCCGCATTAGCTGGGGTCGATCCAGA (protein concentration 10 nM)	154
GTTTTGCAACTCTTATTCCAAGTGGACACCCAGAAA (protein concentration 10 nM)	140
AACGTCTACATTTGCTATTGTAAAACTTTTCAAGGC (protein concentration 10 nM)	125
TAGGTTCTAGCCTGCTTAGCTAGAGTTTAGTTTATT (protein concentration 10 nM)	110
CTTAGTTCAGTGTAAGGGGCCTGGTTGTTGGATTTT (protein concentration 10 nM)	119
AACTGTGACGTTACATTGCAAGGGCATGAATACAGG (protein concentration 10 nM)	131
GGCAAGCTTATATAGTTTGCTTCATAAAACTCTATT (protein concentration 10 nM)	119
ATAGTACAAGCACTAGTCAAAGCTAGAGGTCACTCT (protein concentration 10 nM)	111
TTTAAAAAATCTACTCTGTCCCTTAAAAGGCCGTTT (protein concentration 10 nM)	107
GATGTGGCCTATAGGGATCCTTCACTTAGGCATGAG (protein concentration 10 nM)	121
TCTCTCTGCTCTGTGAACTCTAGCTGTCTTGGCTTC (protein concentration 10 nM)	142

Sequence	TF binding intensity
TCTTGTATTTTCCTAAAGATTTGTGTGCTGTTTCTC (protein concentration 10 nM)	100
CATGAAGAATATAGCATTGTTTTGTATATGTTTTAA (protein concentration 10 nM)	131
CGGACTGGGAGTTTGACCGCGTTGACGACGGCTCGC (protein concentration 1 nM)	446
AGCGGGAGGGAGGCCAGGGAAGGCTGCTGGGGGTCG (protein concentration 10 nM)	142
ACGGAGCTTGCTCTGGCCATCTCTGTCCCTGCCTGT (protein concentration 10 nM)	102
CCCCAGTAGAAGCCACCCAGCCTTTTGTTTGTTTTC (protein concentration 10 nM)	133
ACACATCAAAATGTCTGTGGTTTTTATGAAAAATAG (protein concentration 1 nM)	510
TGGCCTGGGAAAGAACCCACAGGCTTCTGGTTGCTG (protein concentration 1 nM)	597
AAAGGCATGTAATGAACACTAAAACCCAAGAACCTG (protein concentration 10 nM)	114
AAGTCCCTCCTCTAAACCACTTTGATGAGGACCAAA (protein concentration 1 nM)	387
ATAATGGAAAGCGAAACCGCAGATTAAGCAGGGACT (protein concentration 1 nM)	398
ATGGCATACTAAGTAGCCACAACATGCAAGATGGAC (protein concentration 1 nM)	440
TCCTTTTGCTATACAGACCCCAGAACTCCTGAATGG (protein concentration 10 nM)	119
TAAATCAAAAGATGACCAAGCTGGAGAGAAAAGTGA (protein concentration 10 nM)	129
GCCCATCATTGGAGTCCCTTGGGGGTATCTGGAGCA (protein concentration 10 nM)	161
ACTGATCATCTGAAATGTGGCTAGTGTGAAAATGAA (protein concentration 1 nM)	532
AAGTTAATGAGATATTGTGGTTGTTTGTGTTTGGTT (protein concentration 1 nM)	477
ACTGCGCGCAGGGCCTGCAGCGGCAGCTGGACTGGG (protein concentration 10 nM)	120
TGAATGAGTCTTTTTTTGGCCATCTCTTTATGATTA (protein concentration 10 nM)	132
CCCAATCTGTAACAACCCACATCTGTTCCTTATTTG (protein concentration 1 nM)	466

— the supplement of paper PMC10681739
